The source of these data is PubChem BioAssay (NCATS).

Inconclusive results are not listed. Entries that show only a call come without a potency. Active and inactive are the calls of the source. Calls come from the whole dose curve; as a rule, active = well fitted cell-killing curve with a large enough effect; inconclusive = small, poorly fitted or top-dose-only effect, or effect the other way; inactive = flat fitted curve, though single readings scatter.

The subject of the test is JEG-3. Kind of test: Primary qHTS to identify gynecologic anti-cancer compounds using libraries of approved drugs and bioactive compounds (AID 1345084). Note: nearly all actives have a fitted effect of over 55% in size. The note with it: Gynecologic cancer cell panel viability, ATPlite luminescence, 48 h; series mostly up to 57.5 µM. The method, boiled down:
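Cell viability after 48 h drug treatment, ATPlite luminescence readout; five doses.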
In general terms: In qHTS, concentration-response curves come from the screen itself.
Consider `CCCCc1nc(Cl)c(CO)n1Cc1ccc(-c2ccccc2-c2nnn[nH]2)cc1`, for which the Potency entry was “inactive”.

Regarding `COc1ccc2c(c1)CN(C(=O)CCN1CCC(Cc3ccccc3)CC1)CCS2`, the Potency entry was “inactive”.

In the case of `C=C1C(=O)O[C@@H]2[C@H]1[C@H](O)C[C@]1(C)[C@@H](O)CC=C(C)[C@@H]21`, the Potency entry was “inactive”.

For the compound `CCNC(=O)[C@@H]1CCCN1C(=O)[C@H](CCCN=C(N)N)NC(=O)[C@H](CC(C)C)NC(=O)[C@@H](CC(C)C)NC(=O)[C@H](Cc1ccc(O)cc1)NC(=O)[C@H](CO)NC(=O)[C@H](Cc1c[nH]c2ccccc12)NC(=O)[C@H](Cc1cnc[nH]1)NC(=O)[C@@H]1CCC(=O)N1`, the Potency entry is “inactive”.

Take `COc1ccc(C2(CNC(=O)[C@](C)(Cc3c[nH]c4ccccc34)NC(=O)Nc3ccc([N+](=O)[O-])cc3)CCCCC2)nc1`: the Potency result is “inactive”.

With `CCN(CC)Cc1cccc(/C=C/c2nc3ccc(F)cc3c(=O)n2-c2ccccc2Cl)n1`, the Potency entry is “inactive”.
